From PubChem BioAssay (NCATS)
Records with an inconclusive call do not appear. Calls of active or inactive are those of the source. The call rests on the fitted dose curve; in most records, active means well fitted curve in the direction sought with a large enough effect; inconclusive means small, poorly fitted or top-dose-only effect, or another doubt; inactive means no such curve, though single readings can be large; an effect the other way counts as inactive or inconclusive.

How the values were obtained:
MCC-13 = assay: qHTS assay to identify novel small-molecules to repurpose for Merkel cell carcinoma treatment (AID 1296009); settings: MCC and control cell lines, CellTiter-Glo viability, 72 h; series mostly up to 46 µM; further: nearly all actives have a fitted effect of over 60% in size
Procedure, shortened: (§1)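 Cells were treated for 72 hr at 37 degree celsius with compounds in 8- or 11-point dose response. Viability was read by CellTiter-Glo luminescence, normalized to no-cell (cytotoxicity) and DMSO controls.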

MCC-26 = assay: as above; settings: MCC and control cell lines, CellTiter-Glo viability, 72 h; series mostly up to 46 µM
Procedure, shortened: as §1

MKL-1 = assay: as above; settings: MCC and control cell lines, CellTiter-Glo viability, 72 h; series mostly up to 46 µM
Procedure, shortened: as §1

UISO = assay: as above; settings: MCC and control cell lines, CellTiter-Glo viability, 72 h; series mostly up to 46 µM
Procedure, shortened: as §1

WaGa = assay: as above; settings: MCC and control cell lines, CellTiter-Glo viability, 72 h; series mostly up to 46 µM
Procedure, shortened: as §1

C33A = assay: Primary qHTS to identify gynecologic anti-cancer compounds using libraries of approved drugs and bioactive compounds (AID 1345084); settings: Gynecologic cancer cell panel viability, ATPlite luminescence, 48 h; series mostly up to 57.5 µM; further: nearly all actives have a fitted effect of over 55% in size
Procedure, shortened: (§2)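 Cells, 1,000 per well, were allowed to settle for 16 h at 37 C before compound addition. Five concentrations were tested for 48 h, and viability was read by ATPlite luminescence after 15 min at room temperature.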

CAOV3 = assay: as above; settings: Gynecologic cancer cell panel viability, ATPlite luminescence, 48 h; series mostly up to 57.5 µM
Procedure, shortened: as §2

CASKI = assay: as above; settings: Gynecologic cancer cell panel viability, ATPlite luminescence, 48 h; series mostly up to 57.5 µM
Procedure, shortened: as §2

Es-2 = assay: as above; settings: Gynecologic cancer cell panel viability, ATPlite luminescence, 48 h; series mostly up to 57.5 µM
Procedure, shortened: as §2

HeLa = assay: as above; settings: Gynecologic cancer cell panel viability, ATPlite luminescence, 48 h; series mostly up to 57.5 µM
Procedure, shortened: as §2

Hek293T = assay: as above; settings: Gynecologic cancer cell panel viability, ATPlite luminescence, 48 h, control line for the selectivity index; series mostly up to 57.5 µM
Procedure, shortened: as §2

JEG-3 = assay: as above; settings: Gynecologic cancer cell panel viability, ATPlite luminescence, 48 h; series mostly up to 57.5 µM
Procedure, shortened: as §2

OV90 = assay: as above; settings: Gynecologic cancer cell panel viability, ATPlite luminescence, 48 h; series mostly up to 57.5 µM
Procedure, shortened: as §2

PA-1 = assay: as above; settings: Gynecologic cancer cell panel viability, ATPlite luminescence, 48 h; series mostly up to 57.5 µM
Procedure, shortened: as §2

SKOV3 = assay: as above; settings: Gynecologic cancer cell panel viability, ATPlite luminescence, 48 h; series mostly up to 57.5 µM
Procedure, shortened: as §2

Tov-21-G = assay: as above; settings: Gynecologic cancer cell panel viability, ATPlite luminescence, 48 h; series mostly up to 57.5 µM
Procedure, shortened: as §2

Tov112D = assay: as above; settings: Gynecologic cancer cell panel viability, ATPlite luminescence, 48 h; series mostly up to 57.5 µM
Procedure, shortened: as §2

[1] = Drug repurposing screens with cells derived from glioblastoma tumor samples (AID 1345199); settings: GBM patient neurospheres viability, ATP luminescence, 48 h; further: nearly all actives have a fitted effect of over 40% in size
Procedure, shortened: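 Four patient lines of CD133+ GBM neurospheres were screened at several concentrations; hits were retested in those lines plus three slower-growing GBM lines, using 48-hour treatment and ATP-based viability.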

MKL-2 = assay: qHTS assay to identify novel small-molecules to repurpose for Merkel cell carcinoma treatment (AID 1296009); settings: MCC and control cell lines, CellTiter-Glo viability, 72 h; series mostly up to 46 µM; further: nearly all actives have a fitted effect of over 60% in size
Procedure, shortened: as §1

NIH3T3 = assay: as above; settings: MCC and control cell lines, CellTiter-Glo viability, 72 h; at 44.8 µM (top of the series) unless noted
Procedure, shortened: as §1

[2] = at 45.9 µM (top of the series), tumour line B
[3] = at 45.9 µM (top of the series), tumour line D
[4] = at 46 µM (top of the series), tumour line A
[5] = at 46.1 µM (top of the series), tumour line C
On the % scale 0 is the no-effect control and ±100 the full control effect; potency means the concentration at half of the fitted maximal effect.

CC(O)(P(=O)(O)O)P(=O)(O)O
inactive: Potency (MCC-13) | Potency (MCC-26) | Potency (MKL-1) | Potency (UISO) | Potency (WaGa) | Potency (C33A) | Potency (CAOV3) | Potency (CASKI) | Potency (Es-2) | Potency (HeLa) | Potency (Hek293T) | Potency (JEG-3) | Potency (OV90) | Potency (PA-1) | Potency (SKOV3) | Potency (Tov-21-G) | Potency (Tov112D) | activity, negative = cell killing [1, 2] -12.4% | activity, negative = cell killing [1, 3] 0.0097% | activity, negative = cell killing [1, 4] -26.7% | activity, negative = cell killing [1, 5] -3.69%

c1ccc(CNCCNCc2ccccc2)cc1
active: Potency ([1]; tumour line A) 22.4 µM
inactive: Potency (MCC-13) | Potency (MCC-26) | Potency (MKL-1) | Potency (UISO) | Potency (WaGa) | Potency (C33A) | Potency (CASKI) | Potency (Es-2) | Potency (HeLa) | Potency (Hek293T) | Potency (JEG-3) | Potency (OV90) | Potency (PA-1) | Potency (SKOV3) | Potency (Tov-21-G) | Potency (Tov112D) | activity, negative = cell killing [1, 2] -9.72% | activity, negative = cell killing [1, 3] -12.2% | activity, negative = cell killing [1, 5] -25.1%

CN(C)CC/C=C1\c2ccccc2Sc2ccc(Cl)cc21
active: Potency (MKL-2) 11.9 µM | Potency ([1]; tumour line A) 6.31 µM | Potency ([1]; tumour line D) 11.2 µM
inactive: Potency (MCC-13) | Potency (MCC-26) | Potency (C33A) | Potency (CAOV3) | Potency (CASKI) | Potency (Es-2) | Potency (HeLa) | Potency (Hek293T) | Potency (JEG-3) | Potency (PA-1) | Potency (Tov-21-G) | activity, negative = cell killing [1, 5] -26.8%

COc1cccc2c1C(=O)c1c(O)c3c(c(O)c1C2=O)C[C@@](O)(C(=O)CO)C[C@@H]3O[C@H]1C[C@H](N)[C@H](O)[C@H](C)O1
active: Potency (MCC-13) 5.96 µM | Potency (MCC-26) 2.11 µM | Potency (MKL-1) 0.211 µM | Potency (UISO) 0.75 µM | Potency (C33A) 2.82 µM | Potency (CAOV3) 2.51 µM | Potency (CASKI) 2 µM | Potency (Es-2) 10 µM | Potency (HeLa) 22.4 µM | Potency (Hek293T) 7.94 µM | Potency (JEG-3) 2.82 µM | Potency (OV90) 4.47 µM | Potency (SKOV3) 2.82 µM | Potency (Tov112D) 0.891 µM
inactive: activity, negative = cell killing [1, 2] -6.08% | activity, negative = cell killing [1, 3] -1.75% | activity, negative = cell killing [1, 4] -30.7% | activity, negative = cell killing [1, 5] -4.46%

CN1CCC(=C2c3ccccc3Sc3ccccc32)CC1
active: Potency (MKL-2) 13.3 µM
inactive: Potency (MCC-13) | Potency (MCC-26) | Potency (C33A) | Potency (CASKI) | Potency (Es-2) | Potency (HeLa) | Potency (Hek293T) | Potency (JEG-3) | Potency (PA-1) | Potency (Tov-21-G) | Potency (Tov112D)

CCCCCCCCCCCCCCNCCO
inactive: Potency (MCC-13) | Potency (MCC-26) | Potency (WaGa) | Potency (CASKI) | Potency (Es-2) | Potency (HeLa) | Potency (Hek293T) | Potency (JEG-3) | Potency (OV90) | Potency (PA-1) | Potency (SKOV3) | Potency (Tov-21-G) | Potency (Tov112D)

CC(=O)Nc1c(I)cc(I)c(C(=O)O)c1I
inactive: Potency (MCC-13) | Potency (MKL-1) | Potency (MKL-2) | outcome (NIH3T3) | Potency (UISO) | Potency (WaGa) | Potency (C33A) | Potency (CAOV3) | Potency (CASKI) | Potency (Es-2) | Potency (HeLa) | Potency (Hek293T) | Potency (JEG-3) | Potency (OV90) | Potency (PA-1) | Potency (SKOV3) | Potency (Tov-21-G) | Potency (Tov112D) | activity, negative = cell killing [1, 2] -18.2% | activity, negative = cell killing [1, 3] -1.85% | activity, negative = cell killing [1, 4] -31.3% | activity, negative = cell killing [1, 5] 23.7%
